Source: PubChem BioAssay (Tox21)
Inconclusive results are not listed. Unmarked numbers belong to inactive results. Calls follow the shape of the dose curve; as a rule, active = well fitted activation curve with a large enough effect in the repeat runs; inconclusive = weak or mixed curves; inactive = no such curve, though single readings can be large or run the other way. Positions of bridges follow the written chain, without caps; N, C: chain ends. Residues, ends and D or L forms follow the SMILES beside them.

biological target: Aryl hydrocarbon receptor (Homo sapiens) (UniProt P35869); experiment: qHTS assay to identify small molecule that activate the aryl hydrocarbon receptor (AhR) signaling pathway (AID 743085); conditions: HepG2 AhR-luc (HG2L7.5c1), luciferase, 24 h; series mostly up to 70.3 µM; activation: at the top concentration;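 also: HG2L7.5c1 human HepG2 liver cells with stably integrated DRE-driven firefly reporter; nearly all actives have a fitted effect of over 15% in size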
Text: U.S. Tox21 Program National Center for Advancing Translational Sciences [NCATS] NIH Chemical Genomics Center [NCGC] U.S. Environmental Protection Agency [EPA] National Institutes of Environmental Health Sciences [NIEHS] National Toxicology Program [NTP] U.S. Food and Drug Administration [FDA] Tox21 Assay overview: The Aryl hydrocarbon Receptor (AhR), a member of the family of basic helix-loop-helix transcription factors, is crucial to adaptive responses to environmental changes. AhR mediates cellular responses to environmental pollutants such as aromatic hydrocarbons through induction of phase I and II enzymes but also interacts with other nuclear receptor signaling pathways. A cell based HepG2-AhR-luc assay (HG2L7.5c1 cell line, developed by Dr. Michael S. Denison, University of California at Davis, was used to assess the activation of AhR. HepG2 (human hepatocellular carcinoma) cells were stably transfected with an Ah receptor-responsive firefly luciferase reporter gene plasmid containing 20 dioxin responsive elements and luciferase reporter gene. Increased luciferase activity can be used to identify the compounds that induce AhR activation.
Tox21 Assay Protocol Summary: 4000 cells in 5 uL/well were dispensed into white wall/solid bottom 1536-well plates using a Multidrop Combi (Thermo Fisher Scientific Inc., Waltham, MA) dispenser. After the assay plates were incubated at 37C for 5 h, 23 nL of compound or DMSO vehicle was transferred to the assay plates by a pintool station (Kalypsys, San Diego, CA). The plates were incubated at 37C for 24 hr. After 1 ul/well of CellTiter-Fluor reagent (Promega, Madison, WI) was added into the assay plates using a Flying Reagent Dispenser (FRD) (Aurora Discovery, CA), the assay plates were incubated at 37C for 30 min. The fluorescence intensity in the plates was measured using a ViewLux plate reader (PerkinElmer, Shelton, CT), followed by the addition of 4 uL of ONE-Glo Luciferase Assay reagent (Promega) using an FRD (Aurora Discovery). After the assay plates were incubated at room temperature for 30 min, luminescence intensity was measured using a ViewLux plate reader (Perkin Elmer).
% is scaled to controls: 0 for no effect and ±100 for the full control effect.

Sequence of Aryl hydrocarbon receptor (Homo sapiens) (P35869 whole entry, looked up): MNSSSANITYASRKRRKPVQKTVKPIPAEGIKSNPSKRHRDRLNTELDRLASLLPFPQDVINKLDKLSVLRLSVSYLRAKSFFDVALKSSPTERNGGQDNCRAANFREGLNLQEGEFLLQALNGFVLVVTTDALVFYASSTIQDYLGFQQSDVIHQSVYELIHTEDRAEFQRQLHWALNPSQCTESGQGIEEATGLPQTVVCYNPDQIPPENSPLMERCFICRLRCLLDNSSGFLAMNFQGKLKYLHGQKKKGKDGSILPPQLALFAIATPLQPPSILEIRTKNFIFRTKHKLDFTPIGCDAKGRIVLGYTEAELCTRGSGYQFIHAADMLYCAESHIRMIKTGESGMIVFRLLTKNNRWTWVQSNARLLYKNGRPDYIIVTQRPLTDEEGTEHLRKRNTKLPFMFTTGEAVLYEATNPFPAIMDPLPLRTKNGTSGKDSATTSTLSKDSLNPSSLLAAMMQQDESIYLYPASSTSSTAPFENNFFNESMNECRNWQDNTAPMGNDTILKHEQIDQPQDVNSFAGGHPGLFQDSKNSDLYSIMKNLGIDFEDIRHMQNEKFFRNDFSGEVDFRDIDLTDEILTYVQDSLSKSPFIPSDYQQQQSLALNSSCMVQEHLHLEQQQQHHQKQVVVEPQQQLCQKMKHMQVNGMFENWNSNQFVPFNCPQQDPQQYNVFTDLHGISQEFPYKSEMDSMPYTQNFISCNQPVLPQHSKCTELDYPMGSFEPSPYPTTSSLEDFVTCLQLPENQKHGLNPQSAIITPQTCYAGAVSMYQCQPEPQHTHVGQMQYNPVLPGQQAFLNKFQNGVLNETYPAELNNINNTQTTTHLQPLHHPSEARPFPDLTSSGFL

With `CO[C@H]1C[C@H](O[C@@H]2/C(C)=C/C[C@@H]3C[C@@H](C[C@]4(CC[C@H](C)[C@@H](C5CCCCC5)O4)O3)OC(=O)[C@@H]3C=C(C)/C(=N/O)[C@H]4OC/C(=C\C=C\[C@@H]2C)[C@]43O)O[C@@H](C)[C@@H]1O` as the compound, how does the “activation” value read?
The value was -1.14%.

For `CCCCCCCCCCCCCCCC(=O)O[C@@H]1CC(C)=C(/C=C/C(C)=C/C=C/C(C)=C/C=C/C=C(C)/C=C/C=C(C)/C=C/C2=C(C)C[C@@H](OC(=O)CCCCCCCCCCCCCCC)CC2(C)C)C(C)(C)C1`, which “activation” value is on record?
Its value is -0.227%.

Which “activation” value does the source give for `COc1ccc(C[C@@H](C)NC[C@H](O)c2ccc(O)c(NC=O)c2)cc1` here?
Its value is -0.17%.

With `CN(C)CC/C=C1/c2ccccc2CSc2ccccc21` as the compound, how does the “activation” value read?
The value was -1.93% [at 32.5 µM].

Which “activation” value does the source give for `Cn1c(=O)c2c(ncn2CCOC(=O)C(C)(C)Oc2ccc(Cl)cc2)n(C)c1=O` here?
Its value is -0.857%.

With `OCC(S)CS` (stereo not given) as the compound, how does the “activation” value read?
Its value is -0.898%.

For `C/C1=C2N=C(/C=C3N=C(/C(C)=C4\[N-]C(C(CC(N)=O)C4(C)CCC(=O)NCC(C)OP(=O)([O-])OC4C(CO)OC(n5cnc6cc(C)c(C)cc65)C4O)C4(C)N=C1C(CCC(N)=O)C4(C)CC(N)=O)C(CCC(N)=O)C\3(C)C)C(CCC(N)=O)C/2(C)CC(N)=O.[CH3-].[Co+3]` (stereo not given), which “activation” value is on record?
The value was 0.0186%.

`CC(C)(S)[C@@H](N)C(=O)O` was tested. Which “activation” value did it give?
Its value is -0.399%.

`CCC(CN)CC(C)CCNCC(O)CNCC(C)CC(CC)CN` (stereo not given) was tested. Which “activation” value did it give?
Its value is -3.82%.

With `C=C[C@]1(C)C[C@@H](OC(=O)CO)[C@]2(C)[C@H](C)CC[C@]3(CCC(=O)[C@H]32)[C@@H](C)[C@@H]1O` as the compound, how does the “activation” value read?
Its value is -2.48%.

How did the “activation” value turn out when `C[C@H]1C[C@@H]2[C@H]([C@@H](O)C[C@@]3(C)[C@H]2CC[C@]3(O)C(=O)COC(=O)CCC(=O)O)[C@@]2(C)C=CC(=O)C=C12` was run?
The value was 8.35%.

For `COc1ccc2c(c1)OC(C)(C)C(c1ccccc1)C2c1ccc(OCCN2CCCC2)cc1` (stereo not given), which “activation” value is on record?
The value was -1.05%.

`C=C1CC[C@@H]2[C@](C)(CO)[C@H](O)CC[C@@]2(C)[C@@H]1C/C=C1/C(=O)OC[C@H]1O` was tested. Which “activation” value did it give?
Its value is -0.726%.

How did the “activation” value turn out when `NC(=O)c1ccc[n+]([C@@H]2O[C@H](COP(=O)([O-])OP(=O)(O)OC[C@H]3O[C@@H](n4cnc5c(N)ncnc54)[C@H](O)[C@@H]3O)[C@@H](O)[C@H]2O)c1` was run?
Its value is 0.844% [at 32.5 µM].

With `O=P(O)(O)OC[C@H](O)CO` as the compound, how does the “activation” value read?
Its value is -0.112%.

For `O=C(Cn1c(=O)sc2ccc(Cl)cc21)N1CCN(CCO)CC1`, which “activation” value is on record?
The value was 1.86%.

With `O=C(O)c1nc(=O)[nH]c(=O)[nH]1` as the compound, how does the “activation” value read?
Its value is 1.53%.

For `CO/N=C(\C(=O)N[C@@H]1C(=O)N2C(C(=O)O)=C(CSc3nnnn3C)CS[C@H]12)c1csc(N)n1`, which “activation” value is on record?
Its value is 3.35%.

Which “activation” value does the source give for `COc1c(O[C@@H]2O[C@H](CO)[C@@H](O)[C@H](O)[C@H]2O)cc2c(c1OC)-c1ccc(SC)c(=O)cc1[C@@H](NC(C)=O)CC2` here?
Its value is -1.7% [at 32.5 µM].

With `C=CCN1CCCC1CNC(=O)c1cc(S(N)(=O)=O)cc(OC)c1OC` (stereo not given) as the compound, how does the “activation” value read?
Its value is 1.24%.

For `OC[C@@H](O)C(O)[C@H](O)CO`, which “activation” value is on record?
Its value is -0.0762%.

How did the “activation” value turn out when `Clc1cc(Cl)c(OCC#CI)cc1Cl` was run?
The value was -7.42%.

How did the “activation” value turn out when `O=P(O)(O)OC(Cn1cncn1)(Cn1cncn1)c1ccc(F)cc1F` was run?
The value was -3.31%.

For `O=C1NCCN1c1ncc([N+](=O)[O-])s1`, which “activation” value is on record?
The value was -1.09% [at 32.5 µM].

For `Cc1cc(-n2c(=O)[nH]c(=O)n(C)c2=O)ccc1Oc1ccc(S(=O)(=O)C(F)(F)F)cc1`, which “activation” value is on record?
The value was 0.852%.

With `CC(=O)N(CC(C)C(=O)O)c1c(I)cc(I)c(N)c1I` (stereo not given) as the compound, how does the “activation” value read?
The value was -1.82% [at 32.5 µM].

For `CC1C(=O)CC2C3(C)CCC2(C(C)C(=O)O)C(=O)C13` (stereo not given), which “activation” value is on record?
The value was -0.111%.

How did the “activation” value turn out when `CO[C@H]1[C@@H](O)[C@H](N)[C@@H](O[C@H]2O[C@H]([C@H](C)N)CC[C@H]2N)[C@H](O)[C@@H]1N(C)C(=O)CN` was run?
The value was -0.461%.

With `CCC(=O)Oc1ccc2c(c1)CC[C@@H]1[C@@H]2CC[C@]2(C)[C@@H](OC(=O)CC)CC[C@@H]12` as the compound, how does the “activation” value read?
Its value is -5.58%.

How did the “activation” value turn out when `NCCCC[C@H](NC(=O)[C@@H]1CCCN1C(=O)[C@@H]1CSSC[C@H](N)C(=O)N[C@@H](Cc2ccccc2)C(=O)N[C@@H](Cc2ccccc2)C(=O)N[C@@H](CCC(N)=O)C(=O)N[C@@H](CC(N)=O)C(=O)N1)C(=O)NCC(N)=O` was run?
The value was -1.86%.

How did the “activation” value turn out when `O=C(Nc1ccc(/C=C/c2ccc(NC(=O)c3cc(S(=O)(=O)O)c4cccnc4c3O)cc2S(=O)(=O)O)c(S(=O)(=O)O)c1)c1cc(S(=O)(=O)O)c2cccnc2c1O` was run?
Its value is 3.92%.

`O=S(=O)(O)CCCS(=O)(=O)O` was tested. Which “activation” value did it give?
Its value is -1.94%.

With `COc1ccc(C(=O)Nc2ccccc2CCC2CCCCN2C)cc1` (stereo not given) as the compound, how does the “activation” value read?
Its value is -0.108%.

Which “activation” value does the source give for `NCCCC[C@H](NC(=O)[C@@H]1CCCN1C(=O)[C@@H]1CSSC[C@H](NC(=O)CNC(=O)CNC(=O)CN)C(=O)N[C@@H](Cc2ccc(O)cc2)C(=O)N[C@@H](Cc2ccccc2)C(=O)N[C@@H](CCC(N)=O)C(=O)N[C@@H](CC(N)=O)C(=O)N1)C(=O)NCC(N)=O` (H-GGGCYFQNCPKG-NH2; disulfide 4-9) here?
Its value is -1.95%.

How did the “activation” value turn out when `Cc1cccc(C)c1NC(=O)NC1=CCCN1C` was run?
The value was -1.9%.

How did the “activation” value turn out when `CN[C@@H]1[C@@H](O)[C@@H](O[C@@H]2[C@@H](O)[C@H](OC3OC(CN)=CCC3N)[C@@H](N)C[C@H]2N)OC[C@]1(C)O` (stereo not given in full) was run?
Its value is -0.788% [at 32.5 µM].

How did the “activation” value turn out when `Nc1nc2c(c(=O)[nH]1)N(C=O)C(CNc1ccc(C(=O)N[C@@H](CCC(=O)O)C(=O)O)cc1)CN2` (stereo not given in full) was run?
The value was -1.42% [at 32.5 µM].

How did the “activation” value turn out when `CCCCCCCCCCCCCCCC(=O)O[C@@H]1[C@@H](O)[C@@H](O)[C@@H]([C@H](NC(=O)[C@@H]2C[C@@H](CCC)CN2C)[C@H](C)Cl)O[C@@H]1SC` was run?
Its value is -2.39%.

`Cc1ncc(C[n+]2csc(CCOP(=O)(O)OP(=O)(O)O)c2C)c(N)n1` was tested. Which “activation” value did it give?
The value was -0.61%.

With `CC(C)CN(C[C@@H](OP(=O)(O)O)[C@H](Cc1ccccc1)NC(=O)O[C@H]1CCOC1)S(=O)(=O)c1ccc(N)cc1` as the compound, how does the “activation” value read?
Its value is -1.15%.
